Source: PubChem
Only some compounds are listed: those with a hit (about 5.9% of all), similar ones and a draw of the others.
AHR act – activates the human aryl hydrocarbon receptor; P35869; AHR-responsive luciferase reporter cells, luminescence; activation, % at 5 µM; 320,000 tested, 2.5% active; in the data active means activation above about 47%
Target sequence (P35869 whole entry, looked up): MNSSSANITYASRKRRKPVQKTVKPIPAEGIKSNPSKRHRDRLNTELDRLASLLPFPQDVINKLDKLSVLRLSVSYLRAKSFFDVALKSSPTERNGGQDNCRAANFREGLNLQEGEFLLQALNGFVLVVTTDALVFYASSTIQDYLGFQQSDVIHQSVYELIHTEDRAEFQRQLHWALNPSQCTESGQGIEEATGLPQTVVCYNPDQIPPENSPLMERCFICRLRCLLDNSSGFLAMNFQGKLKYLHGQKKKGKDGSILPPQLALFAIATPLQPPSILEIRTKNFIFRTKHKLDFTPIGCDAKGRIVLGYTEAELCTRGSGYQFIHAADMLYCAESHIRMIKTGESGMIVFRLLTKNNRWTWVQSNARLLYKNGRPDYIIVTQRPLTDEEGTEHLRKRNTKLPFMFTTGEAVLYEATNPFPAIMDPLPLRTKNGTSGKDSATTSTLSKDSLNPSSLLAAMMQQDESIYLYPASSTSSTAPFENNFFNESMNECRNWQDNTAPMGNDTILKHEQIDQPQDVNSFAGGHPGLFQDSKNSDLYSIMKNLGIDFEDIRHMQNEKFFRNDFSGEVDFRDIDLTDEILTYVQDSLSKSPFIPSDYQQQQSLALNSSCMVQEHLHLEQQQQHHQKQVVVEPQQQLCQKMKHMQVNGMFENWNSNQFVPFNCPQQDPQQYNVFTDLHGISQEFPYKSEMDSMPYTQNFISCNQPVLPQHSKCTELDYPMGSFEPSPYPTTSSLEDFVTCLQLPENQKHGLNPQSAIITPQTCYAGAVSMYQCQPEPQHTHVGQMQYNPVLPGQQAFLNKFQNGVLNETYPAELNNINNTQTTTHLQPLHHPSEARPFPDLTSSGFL
HSP90 inh – blocks HSP90-mediated luciferase refolding in reticulocyte lysate. Rabbit reticulocyte lysate, luciferase refolding luminescence, 3 h. AID 1789. inhibition, % at 5.6 µM. 290,000 tested, 0.91% active;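 active means inhibition above the screen-wide mean plus 3 SD, computed separately per campaign, cut at about 16% in these data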;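 further: inhibitors lower the luminescence because luciferase stays unfolded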
FXN GAA850 act – activators of GAA850 frataxin (FXN) promoter | AID 540364 | 360,000 tested, 0.56% active | activation, % at 6 µM | HEK293 lucGAA850 FXN promoter luciferase reporter, 24 h; percent of 10 µM SAHA response;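 active means activation above the average of all compounds screened plus 3 SD, cutoff fixed separately per campaign, cut at about 7.5% in these data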
NR0B1 inh – inhibitors of human orphan nuclear receptor DAX1 (NR0B1) | P51843 | HEK293 Gal4-DAX1 luciferase reporter, luminescence | inhibition, % at 6.75 µM | 340,000 tested, 0.99% active | AID 504766;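 active means inhibition above the mean over all tested compounds plus 3 SD, cut at about 4.2% in these data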;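 further: inhibition shows as a rise in luminescence from relieved DAX1 repression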
HSF1 inhib – HSF1 inhibition. activity change, negative = inhibition, % at 7.5 µM (by protocol). NIH3T3-HGL HSE-luciferase, MG132-induced, luminescence 8 h; stronger effect = lower value. 300,000 tested, 0.77% active;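 active means more than half of replicate wells show activity change below -50%, luminescence cut by over half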;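 further: luciferase reports HSF-1 transcriptional activity via heat shock element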
HSF-1 act – increases HSF-1 driven luciferase reporter signal | NIH3T3-HGL HSF-1 luciferase reporter, MG132, 8 h; 100% = twice DMSO control signal | activation, % at 9 µM | 300,000 tested, 1.7% active;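 active means mean replicate activation of at least 50% with a set share of replicates each reaching 50%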
Each line names hits and unclear results; the compound was inactive in the other large screens.

Cc1cccc(OCC(=O)N/N=C/C=C/c2ccco2)c1	none
COc1ccc(CNC(=O)C(c2ccc(C)o2)N(C(=O)c2snc(C(N)=O)c2N)c2ccccc2OC)cc1 (stereo unspecified)	HSF-1 act 58
Cc1cc(C)cc(Nc2nc3ccccc3c(=O)[nH]2)c1	AHR act 77
COc1ccc(OC)c(C=Nc2ccccc2-c2nc3ccccc3[nH]2)c1	AHR act 87
Clc1ccc2nc(N3CCCCC3)sc2c1	HSF-1 act 56
O=C(O)CONC(=O)c1cc(OCC(F)(F)F)ccc1OCC(F)(F)F	none
COc1ccc(C)cc1NC(=O)COC(=O)c1ccc2c(c1)OCO2	none (no result: HSP90 inh, HSF1 inhib, HSF-1 act)
COc1ncnc2c1ncn2CCCNC1CCN(Cc2ccccc2)CC1	none (no result: AHR act, HSP90 inh, HSF1 inhib, HSF-1 act)
Cc1ccccc1N1CCN(C2CCCN(C(=O)c3snnc3C)C2)CC1 (stereo unspecified)	none
Cc1ccc(-c2nc(NCCN3CCOCC3)c3ccccc3n2)cc1	AHR act 65.5
O=C(N/N=C/C(Br)=C\c1ccccc1)c1ccco1	HSF-1 act 108.1 (no result: NR0B1 inh)
O=C(N/N=C/c1cn(-c2ccccc2)nc1-c1cc2ccccc2o1)c1ccccc1Br	HSF-1 act 76
Cc1cc(=O)n(CCCc2ccccc2)[nH]1	none (no result: HSP90 inh)
COc1ccccc1-n1c(=S)[nH]c2c(sc(=S)n2-c2ccccc2C)c1=O	none
CCc1cc(C=NC2CCCCC2)c(O)s1	HSF1 inhib -56
COc1cc(/C=N/NC(=O)CN2CCCCC2)ccc1OCc1ccc(Br)cc1	HSF-1 act 79.1
CCN1CCN(Cc2ccc(NC(=O)Nc3ccccc3Cl)cc2)CC1	NR0B1 inh 4.6
CC(=O)Nc1ccc(C2=NN(Cc3nnc(-c4ccccc4)o3)C(=O)SC2)cc1	AHR act 76, HSF-1 act 88
O=C(O)c1ccc(C[n+]2c(-c3ccccc3)csc2Nc2ccccc2)cc1	none
CSc1nsc(SCC(=O)Nc2ccc(Br)cn2)n1	AHR act 48
CCOC(=O)Nc1ccc2c(c1)Sc1ccccc1N2C(=O)CCN1CCOCC1	HSF-1 act 63.0
O=C(NCCN1C(=O)C2C3C=CC(C3)C2C1=O)Nc1ccccc1 (stereo unspecified)	none
N#Cc1ccc(OCC(=O)Nc2nc(-c3cccnc3)cs2)cc1	AHR act 49 (no result: HSP90 inh, HSF1 inhib, HSF-1 act)
COc1ccc(CNS(=O)(=O)c2ccc3c(c2)NC(=O)C(C)S3)cc1 (stereo unspecified)	none
C/C(CC(=O)Nc1ccc(N(C)C)cc1)=N\NC(=O)c1cnccn1	AHR act 52
Cc1cccn2c(=O)c3cc(C(=O)NC4CCCC4)c(=N)n(C4CCCC4)c3nc12	AHR act 54
C[C@@H]1CN([C@@H](C)CO)C(=O)CCCn2nncc2CO[C@H]1CN(C)Cc1ccncc1	none (no result: AHR act, HSP90 inh, HSF1 inhib, HSF-1 act)
CC[C@]12C(=O)N(C)C[C@H]([C@@H]3C(=O)N(C)C(=O)[C@@H]31)N2C(=O)c1ccc(C)cc1	none (no result: AHR act, HSP90 inh, HSF1 inhib, HSF-1 act)
COC(=O)Nc1ccc(SCC(=O)c2ccccc2)cc1	none
N/C(=N\OC(=O)c1ccc([N+](=O)[O-])cc1)c1cccnc1	none
COc1ccc(C(=S)Nc2ccc(C)cc2)cc1	HSF-1 act 63
O=C(c1ccco1)c1nnn(Cc2ccccc2)c1-c1ccccc1	HSF-1 act 64
COc1ccc(OC)c(/C=C/c2nc3ccccc3[nH]c2=O)c1	AHR act 60
COc1ccc(CCNC(=O)[C@H](CC(C)C)NC(=O)N2CCn3c2nc2ccccc23)cc1OC	HSF-1 act 56
CC(=O)N(C(C)=O)c1nc(-c2ccccc2)cn1/N=C/c1cccc([N+](=O)[O-])c1	AHR act 49
CCc1noc(C)c1C(=O)N(CC)CC(=O)Nc1cc(Cl)ccc1C	none (no result: HSP90 inh, HSF1 inhib, HSF-1 act)
CC(C)[C@H](NC(=O)OC(C)(C)C)c1nnc(SCC(=O)Nc2ccc(Br)cc2)o1	HSF-1 act 84
CCC1CCCCN1CCCNC(=O)Cn1c2ccccc2c2nc(=O)cc(C)n21 (stereo unspecified)	HSF-1 act 64
O=C(Cc1cccs1)NCc1ccccc1Br	HSF-1 act 94
Cc1nc(C)c(-c2ccc(SCc3ccc([N+](=O)[O-])cc3)nn2)s1	HSF-1 act 52
CC(=O)Nc1cccc(-c2ccnc3c2CC(C(=O)NCCC(F)(F)F)O3)c1 (stereo unspecified)	none (no result: AHR act, HSP90 inh, NR0B1 inh, HSF1 inhib, HSF-1 act)
COc1cccc2nc3c(C(=O)NCCN(C)C)cccc3cc12	none (no result: AHR act, HSP90 inh, HSF1 inhib, HSF-1 act)
CC1(c2ccccc2)NC(=O)N(CC(=O)NC(=O)NC2CCCC2)C1=O (stereo unspecified)	none
O=C(Nc1cc(S(=O)(=O)N2CCOCC2)ccc1OCC(F)(F)F)C1CCCC1	none (no result: AHR act, HSP90 inh, HSF1 inhib, HSF-1 act)
O=C(Nc1cc(C(F)(F)F)ccc1Cl)c1ccncc1	none
COc1cccc(C(O)c2nc(-c3ccc(Cl)cc3)cs2)c1 (stereo unspecified)	none (no result: AHR act, HSP90 inh, NR0B1 inh, HSF1 inhib, HSF-1 act)
CCOC(=O)c1ccc2c(c1)nc(SCc1cn3ccsc3n1)n2CC	none
CCCn1[nH]cc(SC)c(=O)c1=O	none
Cc1ccc(S(=O)(=O)NCC(C)n2cncn2)cc1C (stereo unspecified)	none
CCn1c(SCC(=O)Nc2nccs2)nnc1-c1ccc(C)cc1	none
O=C(CC1Sc2ccccc2NC1=O)NNc1cccc(Cl)c1Cl (stereo unspecified)	none (no result: AHR act, HSP90 inh, HSF1 inhib, HSF-1 act)
Oc1ccccc1N1CCN(c2ncnc3scc(-c4ccccc4)c23)CC1	none
Clc1ccc(OCCn2ccnc2)c(Cl)c1	NR0B1 inh 8.9
COc1cccc(N=Nc2ccc3cccnc3c2O)c1	none
Cc1onc(-c2ccccc2)c1C(=O)NCC(=O)Nc1cc(Cl)ccc1Cl	none (no result: HSP90 inh, HSF1 inhib, HSF-1 act)
COc1ccc(CN(CC2CCC(C(=O)O)CC2)C(=S)Nc2cc(Cl)ccc2OC)cc1 (stereo unspecified)	HSF-1 act 337.3
Cc1ccc(CN2CCC(CNC(=O)Nc3ccccc3F)CC2)cc1	NR0B1 inh 4.4
O=C(CCCOc1ccc(Cl)cc1Cl)NCCCn1ccnc1	none
Cc1ccccc1NC(=O)c1onc2c1CCCC2	none
CCOC(=O)c1c(-c2ccc(C)cc2)cn2ccccc12	HSF-1 act 78.1
CCC(Sc1ccc2nnc(-c3cccnc3)n2n1)C(=O)O (stereo unspecified)	none
COc1ccc(C(=O)N2CCOC2CNC(=O)C(=O)NCc2ccccc2)cc1 (stereo unspecified)	none (no result: AHR act, HSP90 inh, HSF1 inhib, HSF-1 act)
COc1cccc(CNS(=O)(=O)c2cc3c4c(c2)CCN4C(=O)CC3)c1	none (no result: HSP90 inh)
C=CCn1c(=N)n(CC(=O)c2ccc(Cl)cc2)c2ccccc21	AHR act 79
